Measured values published in the supplement of paper PMC10849652.
Targets with a hit are over-represented here; the source holds about 7,900 in all. About 0.6% of all pairs of compound and target were hits.

Compound: O=C(CCCCCCNC(=O)c1cnc(N(c2ccccc2)c2ccccc2Cl)nc1)NO [citarinostat]
Assay: log2 fold change, soluble protein after heating vs DMSO (PISA); higher = thermal stabilisation; K562 cells, 10 uM, 30 min; active = over 0.2 and 3.5 SD of the protein, either way, in both replicates (recomputed)
Procedure, shortened: (§1)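 Quantification of soluble protein used TMTpro 16plex LC-MS/MS, with channel sums equalised. Samples were the supernatant after 21,000xg for 90 min of pooled aliquots from K562 cells (2×10^6 cells/mL) treated with 10 μM compound for 30 min, heated for 3 min over 48°C-58°C, and extracted in PBS with 0.5% NP-40 at 4°C. Values, from duplicates, describe thermal stability against control samples on a log2 fold-change scale.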

Chain of UniProt P08579 (P08579 whole entry, looked up): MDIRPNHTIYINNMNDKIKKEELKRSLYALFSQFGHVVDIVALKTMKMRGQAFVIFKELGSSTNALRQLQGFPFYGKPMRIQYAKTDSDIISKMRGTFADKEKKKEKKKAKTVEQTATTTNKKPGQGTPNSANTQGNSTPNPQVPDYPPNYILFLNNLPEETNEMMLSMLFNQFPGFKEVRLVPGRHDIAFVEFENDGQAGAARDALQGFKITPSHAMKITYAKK
Chain of UniProt O43815 (O43815 whole entry, looked up): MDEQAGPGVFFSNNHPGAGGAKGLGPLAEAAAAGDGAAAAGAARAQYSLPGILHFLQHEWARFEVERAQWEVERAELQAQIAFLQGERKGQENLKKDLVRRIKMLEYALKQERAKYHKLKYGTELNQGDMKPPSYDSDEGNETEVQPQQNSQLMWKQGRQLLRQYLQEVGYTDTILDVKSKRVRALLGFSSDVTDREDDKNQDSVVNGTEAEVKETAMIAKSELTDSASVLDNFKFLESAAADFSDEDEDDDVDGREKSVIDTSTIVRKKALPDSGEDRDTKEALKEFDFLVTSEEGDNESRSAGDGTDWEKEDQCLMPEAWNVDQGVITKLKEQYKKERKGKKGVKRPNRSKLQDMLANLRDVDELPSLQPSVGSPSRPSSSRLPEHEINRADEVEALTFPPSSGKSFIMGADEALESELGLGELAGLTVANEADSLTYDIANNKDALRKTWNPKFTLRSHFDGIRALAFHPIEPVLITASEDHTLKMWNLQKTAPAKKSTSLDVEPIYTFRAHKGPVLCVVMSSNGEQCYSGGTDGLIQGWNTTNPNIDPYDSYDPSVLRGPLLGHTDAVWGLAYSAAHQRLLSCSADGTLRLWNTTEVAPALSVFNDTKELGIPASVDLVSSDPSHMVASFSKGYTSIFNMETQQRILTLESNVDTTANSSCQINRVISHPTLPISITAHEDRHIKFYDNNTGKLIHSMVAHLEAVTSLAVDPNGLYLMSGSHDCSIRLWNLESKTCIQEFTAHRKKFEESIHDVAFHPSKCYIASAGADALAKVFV
Chain of UniProt Q8NEF9 (Q8NEF9 whole entry, looked up): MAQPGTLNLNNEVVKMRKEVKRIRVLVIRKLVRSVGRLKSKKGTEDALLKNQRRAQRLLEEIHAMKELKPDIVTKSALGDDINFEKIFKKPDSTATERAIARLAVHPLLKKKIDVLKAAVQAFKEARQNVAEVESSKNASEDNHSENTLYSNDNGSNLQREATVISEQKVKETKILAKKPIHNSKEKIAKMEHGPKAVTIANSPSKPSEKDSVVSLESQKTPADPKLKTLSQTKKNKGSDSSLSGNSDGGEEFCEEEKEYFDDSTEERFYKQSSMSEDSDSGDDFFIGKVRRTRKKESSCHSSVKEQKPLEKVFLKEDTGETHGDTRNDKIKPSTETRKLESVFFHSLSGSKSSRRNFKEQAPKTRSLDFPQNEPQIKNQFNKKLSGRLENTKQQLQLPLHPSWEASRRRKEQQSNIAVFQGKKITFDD
Chain of UniProt Q9H5Q4 (Q9H5Q4 whole entry, looked up): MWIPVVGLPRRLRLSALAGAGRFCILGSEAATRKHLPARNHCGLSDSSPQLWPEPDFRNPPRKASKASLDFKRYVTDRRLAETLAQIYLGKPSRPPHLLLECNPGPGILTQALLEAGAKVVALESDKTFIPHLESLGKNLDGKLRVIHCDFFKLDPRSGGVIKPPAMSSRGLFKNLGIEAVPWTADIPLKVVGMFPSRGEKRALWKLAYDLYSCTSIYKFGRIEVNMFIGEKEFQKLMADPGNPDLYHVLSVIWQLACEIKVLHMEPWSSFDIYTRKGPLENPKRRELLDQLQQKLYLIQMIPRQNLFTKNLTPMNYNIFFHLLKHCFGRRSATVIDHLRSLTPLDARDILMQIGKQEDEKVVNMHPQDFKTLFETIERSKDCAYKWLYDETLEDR
Chain of UniProt Q01085 (Q01085 whole entry, looked up): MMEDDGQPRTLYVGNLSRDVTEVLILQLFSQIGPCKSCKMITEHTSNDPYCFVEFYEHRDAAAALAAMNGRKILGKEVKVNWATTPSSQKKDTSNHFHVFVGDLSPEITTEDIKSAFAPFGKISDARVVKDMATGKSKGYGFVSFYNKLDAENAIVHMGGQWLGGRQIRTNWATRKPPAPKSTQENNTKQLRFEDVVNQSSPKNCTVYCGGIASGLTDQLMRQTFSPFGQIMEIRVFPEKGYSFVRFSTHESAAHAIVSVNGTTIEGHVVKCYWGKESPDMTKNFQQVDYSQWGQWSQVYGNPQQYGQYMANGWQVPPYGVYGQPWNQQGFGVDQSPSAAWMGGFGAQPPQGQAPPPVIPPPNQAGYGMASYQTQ
Chain of UniProt Q9UMY4 (Q9UMY4 whole entry, looked up): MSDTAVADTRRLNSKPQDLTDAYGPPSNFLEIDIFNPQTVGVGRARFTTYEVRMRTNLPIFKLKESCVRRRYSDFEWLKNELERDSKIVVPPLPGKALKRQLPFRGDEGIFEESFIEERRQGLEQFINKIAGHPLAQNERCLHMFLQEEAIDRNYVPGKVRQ
Chain of UniProt P04183 (P04183 whole entry, looked up): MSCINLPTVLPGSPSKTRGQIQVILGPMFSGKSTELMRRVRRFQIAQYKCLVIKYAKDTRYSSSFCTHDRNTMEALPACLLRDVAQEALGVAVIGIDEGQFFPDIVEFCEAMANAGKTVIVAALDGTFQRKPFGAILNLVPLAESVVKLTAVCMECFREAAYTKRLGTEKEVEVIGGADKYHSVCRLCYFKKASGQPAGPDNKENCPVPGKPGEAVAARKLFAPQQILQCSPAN
Chain of UniProt Q08945 (Q08945 whole entry, looked up): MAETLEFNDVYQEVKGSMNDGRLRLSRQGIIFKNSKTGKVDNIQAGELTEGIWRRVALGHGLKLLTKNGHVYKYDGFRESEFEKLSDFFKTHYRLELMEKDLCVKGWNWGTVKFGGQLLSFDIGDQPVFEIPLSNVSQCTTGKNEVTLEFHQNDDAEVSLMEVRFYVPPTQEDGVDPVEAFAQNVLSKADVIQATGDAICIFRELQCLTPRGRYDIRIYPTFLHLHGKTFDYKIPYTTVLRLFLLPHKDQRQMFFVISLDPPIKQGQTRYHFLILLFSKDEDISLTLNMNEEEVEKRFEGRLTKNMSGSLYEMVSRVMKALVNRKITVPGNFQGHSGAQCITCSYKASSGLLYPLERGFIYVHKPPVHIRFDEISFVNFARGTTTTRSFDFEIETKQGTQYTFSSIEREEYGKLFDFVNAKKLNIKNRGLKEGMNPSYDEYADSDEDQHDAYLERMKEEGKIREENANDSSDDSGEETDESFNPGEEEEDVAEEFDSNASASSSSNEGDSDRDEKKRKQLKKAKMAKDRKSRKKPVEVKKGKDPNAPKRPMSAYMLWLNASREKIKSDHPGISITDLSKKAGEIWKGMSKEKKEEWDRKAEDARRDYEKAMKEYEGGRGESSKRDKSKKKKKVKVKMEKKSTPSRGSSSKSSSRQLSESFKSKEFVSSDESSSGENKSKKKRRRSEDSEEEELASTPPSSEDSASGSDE
Chain of UniProt Q16594 (Q16594 whole entry, looked up): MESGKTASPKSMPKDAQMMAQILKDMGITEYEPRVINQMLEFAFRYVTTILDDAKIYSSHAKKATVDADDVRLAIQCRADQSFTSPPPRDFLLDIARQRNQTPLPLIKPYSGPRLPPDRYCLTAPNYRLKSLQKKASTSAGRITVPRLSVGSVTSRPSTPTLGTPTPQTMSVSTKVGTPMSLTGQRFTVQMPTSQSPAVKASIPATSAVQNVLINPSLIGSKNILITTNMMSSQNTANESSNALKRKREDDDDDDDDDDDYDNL
Chain of UniProt Q5VWP2 (Q5VWP2 whole entry, looked up): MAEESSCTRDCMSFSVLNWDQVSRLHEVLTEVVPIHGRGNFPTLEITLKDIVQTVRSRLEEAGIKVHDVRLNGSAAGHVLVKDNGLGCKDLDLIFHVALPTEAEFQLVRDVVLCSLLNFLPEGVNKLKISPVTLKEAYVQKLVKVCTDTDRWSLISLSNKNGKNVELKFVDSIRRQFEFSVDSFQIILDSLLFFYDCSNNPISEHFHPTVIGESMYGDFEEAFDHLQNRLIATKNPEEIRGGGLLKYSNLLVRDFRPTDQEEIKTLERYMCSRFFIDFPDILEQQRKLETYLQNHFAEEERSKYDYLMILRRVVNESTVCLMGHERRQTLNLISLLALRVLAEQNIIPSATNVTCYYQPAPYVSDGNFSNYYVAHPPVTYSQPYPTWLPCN
Chain of UniProt Q9BWG4 (Q9BWG4 whole entry, looked up): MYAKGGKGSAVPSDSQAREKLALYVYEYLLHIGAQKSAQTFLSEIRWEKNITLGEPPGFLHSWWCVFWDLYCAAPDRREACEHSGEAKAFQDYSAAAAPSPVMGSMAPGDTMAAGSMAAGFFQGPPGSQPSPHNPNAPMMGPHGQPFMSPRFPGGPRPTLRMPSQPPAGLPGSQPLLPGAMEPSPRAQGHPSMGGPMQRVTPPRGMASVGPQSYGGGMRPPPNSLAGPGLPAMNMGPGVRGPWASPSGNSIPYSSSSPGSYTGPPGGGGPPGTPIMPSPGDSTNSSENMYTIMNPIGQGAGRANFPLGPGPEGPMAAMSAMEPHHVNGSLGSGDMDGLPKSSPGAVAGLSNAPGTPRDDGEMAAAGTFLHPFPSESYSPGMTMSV
Chain of UniProt Q14849 (Q14849 whole entry, looked up): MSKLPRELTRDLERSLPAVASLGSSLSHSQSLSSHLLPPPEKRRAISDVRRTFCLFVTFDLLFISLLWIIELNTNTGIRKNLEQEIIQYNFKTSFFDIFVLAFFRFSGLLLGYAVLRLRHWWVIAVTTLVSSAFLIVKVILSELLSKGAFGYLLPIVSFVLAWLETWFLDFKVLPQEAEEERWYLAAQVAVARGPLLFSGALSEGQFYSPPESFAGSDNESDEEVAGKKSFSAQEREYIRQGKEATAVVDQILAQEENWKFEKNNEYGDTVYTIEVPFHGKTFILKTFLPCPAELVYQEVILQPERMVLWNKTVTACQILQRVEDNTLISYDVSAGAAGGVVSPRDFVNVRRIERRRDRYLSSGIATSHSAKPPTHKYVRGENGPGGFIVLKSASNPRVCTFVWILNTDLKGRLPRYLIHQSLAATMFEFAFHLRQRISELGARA

log2 fold change, inactive:
SRCAP (UniProt Q6ZRS2) 0.014, SNRPB2 (UniProt P08579) 0.023, SNX15 (UniProt Q9NRS6) 0.113, TIAL1 isoform 2 (UniProt Q01085) -0.002, TENT5C (UniProt Q5VWP2) 0.144, SLC39A11 (UniProt Q8N1S5) -0.059, TFB2M (UniProt Q9H5Q4) 0.01, SSBP4 (UniProt Q9BWG4) 0.018, SYNE1 (UniProt Q8NF91) 0.106, SRFBP1 (UniProt Q8NEF9) 0, STRN (UniProt O43815) 0.028, SYNE2 isoform 2 (UniProt Q8WXH0) 0.053, SNX12 isoform 1 (UniProt Q9UMY4) 0.102

Compound: O=C(O)c1ccc2c(c1)nc(Nc1cccc(Cl)c1)c1ccncc12 [silmitasertib]
Assay: as above
Procedure, shortened: as §1

log2 fold change, inactive:
SMAP (UniProt O00193) -0.033, TGFBR1 isoform 2 (UniProt P36897) 0.073, SLC7A6OS (UniProt Q96CW6) 0.06, TK1 (UniProt P04183) 0.013, TACC2 (UniProt O95359) 0.116, TEX30 (UniProt Q5JUR7) 0.073, STK11IP (UniProt Q8N1F8) 0.217, SRXN1 (UniProt Q9BYN0) -0.059, SSRP1 (UniProt Q08945) 0.007, STK38L (UniProt Q9Y2H1) 0.101, TAF9 (UniProt Q16594) -0.039, SP1 (UniProt P08047) -0.007, SRPRB (UniProt Q9Y5M8) -0.007, SLC38A7 (UniProt Q9NVC3) 0.022, SP100 isoform 4 (UniProt P23497) 0.059, TK1 (UniProt K7ERV3) -0.039, SMARCA4 (UniProt P51532) -0.017, SLC44A2 isoform 2 (UniProt Q8IWA5) -0.071, TBC1D20 isoform 3 (UniProt Q96BZ9) 0.03, SRSF6 (UniProt Q13247) -0.254, SPIRE1 (UniProt Q08AE8) -0.008, SRC isoform 2 (UniProt P12931) 0.122, SMG1 (UniProt Q96Q15) 0.142, SRCAP (UniProt Q6ZRS2) -0.022, SNRPB2 (UniProt P08579) 0.051, STARD3 (UniProt Q14849) 0.053, SNX15 (UniProt Q9NRS6) 0.276, TIAL1 isoform 2 (UniProt Q01085) -0.003, TENT5C (UniProt Q5VWP2) -0.038, SLC39A11 (UniProt Q8N1S5) 0.078, TFB2M (UniProt Q9H5Q4) 0.046, SSBP4 (UniProt Q9BWG4) -0.008, SYNE1 (UniProt Q8NF91) -0.03, SRFBP1 (UniProt Q8NEF9) 0.054, STRN (UniProt O43815) 0, SYNE2 isoform 2 (UniProt Q8WXH0) -0.056, SNX12 isoform 1 (UniProt Q9UMY4) 0.06

Compound: O=C1NC(=O)C(c2cnc3ccccn23)=C1c1cn2c3c(cc(F)cc13)CN(C(=O)N1CCCCC1)CC2
Assay: as above
Procedure, shortened: as §1

log2 fold change, inactive:
SMAP (UniProt O00193) 0.006, TGFBR1 isoform 2 (UniProt P36897) -0.052, SLC7A6OS (UniProt Q96CW6) -0.036, TK1 (UniProt P04183) -0.025, TEX30 (UniProt Q5JUR7) -0.04, TATDN2 (UniProt Q93075) 0.067, STK11IP (UniProt Q8N1F8) 0.095, SRXN1 (UniProt Q9BYN0) -0.111, SSRP1 (UniProt Q08945) -0.171, STK38L (UniProt Q9Y2H1) -0.078, TAF9 (UniProt Q16594) -0.022, SP1 (UniProt P08047) 0.088, SRPRB (UniProt Q9Y5M8) -0.014, SLC38A7 (UniProt Q9NVC3) -0.107, SP100 isoform 4 (UniProt P23497) -0.051, TK1 (UniProt K7ERV3) -0.116, SMARCA4 (UniProt P51532) -0.067, SLC44A2 isoform 2 (UniProt Q8IWA5) -0.075, TBC1D20 isoform 3 (UniProt Q96BZ9) -0.007, SRSF6 (UniProt Q13247) 0.108, SPIRE1 (UniProt Q08AE8) 0.224, SRC isoform 2 (UniProt P12931) 0.093, SMG1 (UniProt Q96Q15) 0.013, SNRPB2 (UniProt P08579) 0.046, STARD3 (UniProt Q14849) -0.003, TIAL1 isoform 2 (UniProt Q01085) 0.003, TFB2M (UniProt Q9H5Q4) -0.024, SYNE1 (UniProt Q8NF91) -0.244, SRFBP1 (UniProt Q8NEF9) 0.122, STRN (UniProt O43815) -0.051, SNX12 isoform 1 (UniProt Q9UMY4) -0.081
